Measurements taken from PubChem BioAssay (Tox21).
“And” between values parts separate entries of the source, which are not always exact repeats. Equal values may be shown once. Results filed as inconclusive are left out. Where a call stands in place of a potency, no number is given. The source holds several records for some structures; these can differ, active in one and inactive in another. The source made the active and inactive calls. Calls come from the whole dose curve; as a rule, active = well fitted cell-killing curve with a large enough effect in the repeat runs; inconclusive = weak or mixed curves; inactive = flat fitted curve, though single readings scatter.

assay: qHTS assay to identify small molecule antagonists of the estrogen related receptor (ERR) signaling pathway from Tox21 library - cell viability counter screen (AID 1224834); settings: ERR reporter cells viability, CellTiter-Fluor, 17.5 h; series mostly up to 92.4 µM; viability change, negative = cytotoxic: at the top concentration; note: nearly all actives have a fitted effect of over 30% in size
Description: National Center for Advancing Translational Sciences [NCATS]
NIH Chemical Genomics Center [NCGC]
U.S. Environmental Protection Agency [EPA]
National Institutes of Environmental Health Sciences [NIEHS]
National Toxicology Program [NTP]
U.S. Food and Drug Administration [FDA]
Estrogen related receptors (ERRs), the first orphan nuclear receptors discovered, play an important role in the control of cellular energy metabolism. ERRs are required for high-energy production in response to the environmental challenges. ERR-alpha was also identified as an adverse marker for breast cancer progression; ERR-alpha-positive tumors have a poor prognosis. To screen and to identify environmental compounds that perturb the ERR signaling pathways could provide valuable information for potential therapeutic or preventive measures in the treatment of metabolic disease. To differentiate true ERR antagonists or agonist from cytotoxic substances, the assay is multiplexed with cell viability assay.
Tox21 Assay Protocol Summary:
The ERR cells were dispensed at 2,000 cells/5 ul/well in 1536-well white plates using a Multidrop dispenser. After the assay plates were incubated at a 37 C/5% CO2 incubator for 6 hours, 23 nL of compounds dissolved in DMSO, positive and negative controls or DMSO only was transferred to the assay plate by a pin tool. The plates were incubated at 37 C for 17.5 hours. 1 ul/well of CellTiter-Fluor reagent was added into the assay plates using a Flying Reagent Dispenser. After 30-minute incubation at 37 C/5% CO2, the fluorescence intensity in the plates was measured using a ViewLux plate reader.
Potency is the fitted concentration of half-maximal effect.

Row | Compound | Potency | viability change, negative = cytotoxic
1 | COc1ccc(OC(F)(F)F)cc1CN[C@H]1CCCN[C@H]1c1ccccc1 | 54.5 µM (active) | –
2 | Cc1ncc([N+](=O)[O-])n1C | inactive | –
3 | CCCc1cc(=O)[nH]c(=S)[nH]1 | inactive | –
4 | CC(=O)CC(c1ccccc1)c1c(O)c2ccccc2oc1=O (stereo not given) | inactive | –
5 | NS(=O)(=O)O | inactive | –
6 | O=C1NS(=O)(=O)c2ccccc21 | inactive | –
7 | OC[C@H]1O[C@H](O[C@]2(CCl)O[C@H](CCl)[C@@H](O)[C@@H]2O)[C@H](O)[C@@H](O)[C@H]1Cl | inactive | –
8 | C[C@](N)(Cc1ccc(O)c(O)c1)C(=O)O | inactive | –
9 | O=CC(=O)c1ccccc1 | – | -9.71% (inactive)
10 | CCCCCCc1ccc(O)cc1O | 61.3 µM (active) | –
11 | O=c1[nH]cnc2c1ncn2[C@H]1CC[C@@H](CO)O1 | inactive | –
12 | Oc1ccccc1 | inactive | –
13 | CC12CCC(CC1)C(C)(C)O2 | inactive | –
14 | Cc1ncc([N+](=O)[O-])n1CCO | inactive | –
15 | CN(N=O)C(=O)N[C@@H]1[C@@H](O)[C@H](O)[C@@H](CO)O[C@@H]1O | inactive | –
16 | CCCCC1(COC(=O)CCC(=O)O)C(=O)N(c2ccccc2)N(c2ccccc2)C1=O | inactive | –
17 | CN(C)CCOC(C)(c1ccccc1)c1ccccn1 (stereo not given) | inactive | –
18 | C=C1CC[C@H](O)C/C1=C\C=C1/CCC[C@]2(C)[C@@H]([C@H](C)CCCC(C)C)CC[C@@H]12 | 54 µM (active) | –
19 | CCCC[P+](CCCC)(CCCC)CCCC | inactive | –
20 | Nc1ccc(S(N)(=O)=O)cc1 | inactive | –

Row | Compound | Potency | viability change, negative = cytotoxic
21 | CCCCNC(=O)NS(=O)(=O)c1ccc(C)cc1 | inactive | –
22 | Cc1cc(=O)oc2cc(O)ccc12 | inactive | –
23 | CC(C)c1c(C(=O)Nc2ccccc2)c(-c2ccccc2)c(-c2ccc(F)cc2)n1CC[C@@H](O)C[C@@H](O)CC(=O)O | – | 2.49% [at 42.5 µM] (inactive)
24 | O=c1[nH]cc(F)c(=O)[nH]1 | 31.8 µM (active) and inactive | –
25 | O=C1c2c(O)cccc2Cc2cccc(O)c21 | inactive | –
26 | Nc1c(N=Nc2ccc(-c3ccc(N=Nc4cc(S(=O)(=O)O)c5ccccc5c4N)cc3)cc2)cc(S(=O)(=O)O)c2ccccc12 | 21.7 µM (active) | –
27 | CC(C)NCC(O)c1ccc(O)c(O)c1 (stereo not given) | inactive | –
28 | O=C1O[C@H]([C@@H](O)CO)C(O)=C1O | inactive | –
29 | Cc1ccc(S(=O)(=O)O)cc1 | inactive | –
30 | CC1(C)S[C@@H]2[C@H](NC(=O)[C@H](N)c3ccccc3)C(=O)N2[C@H]1C(=O)O | inactive | –
31 | CCN(CC)C(=O)c1cccc(C)c1 | inactive | –
32 | O=C(O)CC(O)C(=O)O (stereo not given) | inactive | –
33 | Cc1cn([C@H]2C=C[C@@H](CO)O2)c(=O)[nH]c1=O | inactive | –
34 | CCCCCCCCCCCC[N+](C)(C)Cc1ccccc1 | 60 µM (active) and 66.4 µM (active) and 23.7 µM (active) | –
35 | Nc1ccc(O)c([N+](=O)[O-])c1 | 21.7 µM (active) | –
36 | CCOC(N)=O | inactive | –
37 | CC(=O)CCC(=O)O | inactive | –
38 | O=S1(=O)OC(c2ccc(O)cc2)(c2ccc(O)cc2)c2ccccc21 | 27.3 µM (active) and 18.8 µM (active) | –
39 | Cc1cccc(C)c1 | inactive | –
40 | CN(C)CCOC(c1ccccc1)c1ccccc1 | inactive | –
